Test results taken from PubChem BioAssay (Tox21).
Several values for one entry are separate records, joined by “and”; a condition that tells them apart may be missing. Identical values can stand only once. Results filed as inconclusive are left out. Activity calls are given as the source filed them. The call rests on the fitted dose curve; in most records, active means well fitted curve in the direction sought with a large enough effect in the repeat runs; inconclusive means weak or mixed curves; inactive means no such curve, though single readings can be large; an effect the other way counts as inactive or inconclusive.

Key:
[1] = Caspase-3/7 induction in HepG2 cells by small molecules, qHTS assay (AID 1346978); further: nearly all actives have a fitted effect of over 15% in size
Method in brief: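 Wild-type HepG2 cells, 2,000/well, settled 5 hr at 37 C and 5% CO2, then compound-treated for 17 hr; caspase-3/7 activity read by luminescent Caspase-Glo 3/7 after 30 min at room temperature.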

[2] = Caspase-3/7 induction in CHO-K1 cells by small molecules, qHTS cell viability counter screen (AID 1346979); further: nearly all actives have a fitted effect of over 35% in size; further: potency means the concentration at half of the fitted maximal effect
Method in brief: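 CellTiter-Fluor viability check, qHTS format: wild-type CHO-K1, 16hr compound treatment, 1hr reagent incubation, fluorescence read.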

[3] = Caspase-3/7 induction in CHO-K1 cells by small molecules, qHTS assay (AID 1346980); further: nearly all actives have a fitted effect of over 15% in size
Method in brief: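 Wild-type CHO-K1 cells exposed to compounds for 17hr at 37 C, 5% CO2. Caspase-3/7 activity then measured by Caspase-Glo 3/7 luminescence after 30min at room temperature.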

[4] = Caspase-3/7 induction in HepG2 cells by small molecules, qHTS cell viability counter screen (AID 1346981); further: nearly all actives have a fitted effect of over 30% in size; further: potency means the concentration at half of the fitted maximal effect; on activity change, negative = cytotoxicity: series mostly up to about 92 µM
Method in brief: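 Wild-type HepG2 cells, 2,000/well, settled 5 hr at 37 C, 5% CO2 before compound addition. Viability read by CellTiter-Fluor fluorescence, reagent added after 16 hr compound exposure, then 1 hr at 37C, in the same wells as the caspase read.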

[5] = target: Nuclear receptor subfamily 1 group I member 2 (Homo sapiens) (UniProt O75469); assay: Human pregnane X receptor (PXR) small molecule agonists, qHTS assay (AID 1346982); further: nearly all actives have a fitted effect of over 35% in size; further: potency means the concentration at half of the fitted maximal effect
Sequence of Nuclear receptor subfamily 1 group I member 2 (Homo sapiens) (O75469 whole entry, looked up): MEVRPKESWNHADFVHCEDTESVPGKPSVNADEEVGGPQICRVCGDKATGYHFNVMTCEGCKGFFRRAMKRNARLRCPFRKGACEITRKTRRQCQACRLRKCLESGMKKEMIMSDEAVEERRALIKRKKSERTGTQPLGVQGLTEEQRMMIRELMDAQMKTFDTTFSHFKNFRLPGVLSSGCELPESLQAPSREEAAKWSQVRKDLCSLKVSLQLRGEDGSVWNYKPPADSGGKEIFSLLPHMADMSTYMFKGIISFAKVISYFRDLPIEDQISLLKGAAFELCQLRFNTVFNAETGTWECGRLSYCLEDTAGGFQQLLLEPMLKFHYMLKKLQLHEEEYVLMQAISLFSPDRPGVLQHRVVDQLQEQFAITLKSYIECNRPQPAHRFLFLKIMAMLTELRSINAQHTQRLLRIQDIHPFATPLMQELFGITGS
Method in brief: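 PXR-Luc HepG2 reporter cells (CYP3A4-driven luciferase) in 5% charcoal-stripped FBS medium, plated 5 h before compound addition, then treated 24 h at 37C. Luciferase read by ONE-Glo luminescence after 30 min at room temperature.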

[6] = target: Nuclear receptor subfamily 1 group I member 2 (Homo sapiens) (UniProt O75469); assay: CYP3A4 induction through human pregnane X receptor (PXR) by small molecules, qHTS assay (AID 1346984); further: nearly all actives have a fitted effect of over 40% in size; further: potency means the concentration at half of the fitted maximal effect
Method in brief: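 DPX-2 HepG2 cells carrying a PXR response element and CYP3A4-promoter luciferase construct, treated with compounds 24 hr at 37C. Then P450-Glo CYP3A4 Luciferin-IPA substrate (3uM final) for 3 hr at 37C, One-Glo added, luminescence read.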

[7] = target: Nuclear receptor subfamily 1 group I member 2 (Homo sapiens) (UniProt O75469); assay: Human pregnane X receptor (PXR) activation by small molecules, qHTS assay (AID 1346985); further: nearly all actives have a fitted effect of over 40% in size; further: potency means the concentration at half of the fitted maximal effect
Method in brief: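 DPX-2 cells (HepG2 co-transfected with a PXR response element and a CYP3A4-promoter luciferase construct) were seeded at 2,000 per well, rested 5 hr at 37C, then exposed to DMSO-dissolved compounds for 24 hr. Activation was read as luciferase luminescence.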

[8] = target: Cytochrome P450 2C19 (Homo sapiens) (UniProt P33261); assay: Cytochrome P450 Family 2 Subfamily C Member 19 (CYP2C19) small molecule antagonists: luciferase reporter qHTS assay (AID 1671197); further: nearly all actives have a fitted effect of over 65% in size; further: potency means the concentration at half of the fitted maximal effect; on activity change, negative = inhibition: series mostly up to about 120 µM
Sequence of Cytochrome P450 2C19 (Homo sapiens) (P33261 whole entry, looked up): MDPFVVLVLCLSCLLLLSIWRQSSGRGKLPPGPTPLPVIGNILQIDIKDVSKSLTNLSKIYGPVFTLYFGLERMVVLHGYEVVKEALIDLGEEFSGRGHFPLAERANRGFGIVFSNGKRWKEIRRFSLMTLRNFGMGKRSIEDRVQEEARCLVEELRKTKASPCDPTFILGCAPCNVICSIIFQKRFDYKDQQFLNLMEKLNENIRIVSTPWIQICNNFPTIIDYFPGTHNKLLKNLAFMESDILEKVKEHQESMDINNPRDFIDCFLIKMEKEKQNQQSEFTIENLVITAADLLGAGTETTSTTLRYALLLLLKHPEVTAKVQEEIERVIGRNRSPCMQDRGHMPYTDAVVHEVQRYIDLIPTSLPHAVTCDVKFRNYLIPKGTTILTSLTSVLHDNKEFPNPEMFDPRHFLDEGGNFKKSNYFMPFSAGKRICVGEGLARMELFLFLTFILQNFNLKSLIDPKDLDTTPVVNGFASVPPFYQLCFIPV
Method in brief: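 Quantitative high-throughput screen of the Tox21 library using CYP2C19 with proluciferin substrate. Reaction: NADPH regeneration, 37C, 1 h, after 10 min compound preincubation at room temperature. Readout: luminescence.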

[9] = target: Cytochrome P450 2C9 (Homo sapiens) (UniProt P11712); assay: Cytochrome P450 Family 2 Subfamily C Member 9 (CYP2C9) small molecule antagonists: luciferase reporter qHTS assay (AID 1671198); further: nearly all actives have a fitted effect of over 50% in size; further: potency means the concentration at half of the fitted maximal effect; on activity change, negative = inhibition: series mostly up to about 120 µM
Sequence of Cytochrome P450 2C9 (Homo sapiens) (P11712 whole entry, looked up): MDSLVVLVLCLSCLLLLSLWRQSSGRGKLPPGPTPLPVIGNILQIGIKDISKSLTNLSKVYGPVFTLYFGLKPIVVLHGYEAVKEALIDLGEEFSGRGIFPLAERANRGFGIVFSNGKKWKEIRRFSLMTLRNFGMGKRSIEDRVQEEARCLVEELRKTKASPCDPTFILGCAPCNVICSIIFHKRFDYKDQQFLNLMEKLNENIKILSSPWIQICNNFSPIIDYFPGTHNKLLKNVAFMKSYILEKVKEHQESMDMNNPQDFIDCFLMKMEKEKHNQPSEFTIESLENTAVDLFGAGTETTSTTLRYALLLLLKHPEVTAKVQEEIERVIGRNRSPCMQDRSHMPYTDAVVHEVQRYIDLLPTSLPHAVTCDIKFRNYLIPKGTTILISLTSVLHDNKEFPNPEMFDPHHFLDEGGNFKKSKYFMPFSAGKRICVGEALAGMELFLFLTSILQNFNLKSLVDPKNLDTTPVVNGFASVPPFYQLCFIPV
Method in brief: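 P450-Glo proluciferin substrate with CYP2C9 enzyme; 10 min RT preincubation, then NADPH regeneration 1 h at 37C; luciferin detection reagent 20 min RT, luminescence in relative luminescence units.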

[10] = target: Cytochrome P450 1A2 (Homo sapiens) (UniProt P05177); assay: Cytochrome P450 Family 1 Subfamily A Member 2 (CYP1A2) small molecule antagonists: luciferase reporter qHTS assay (AID 1671199); further: nearly all actives have a fitted effect of over 50% in size; further: potency means the concentration at half of the fitted maximal effect; on activity change, negative = inhibition: series mostly up to about 120 µM
Sequence of Cytochrome P450 1A2 (Homo sapiens) (P05177 whole entry, looked up): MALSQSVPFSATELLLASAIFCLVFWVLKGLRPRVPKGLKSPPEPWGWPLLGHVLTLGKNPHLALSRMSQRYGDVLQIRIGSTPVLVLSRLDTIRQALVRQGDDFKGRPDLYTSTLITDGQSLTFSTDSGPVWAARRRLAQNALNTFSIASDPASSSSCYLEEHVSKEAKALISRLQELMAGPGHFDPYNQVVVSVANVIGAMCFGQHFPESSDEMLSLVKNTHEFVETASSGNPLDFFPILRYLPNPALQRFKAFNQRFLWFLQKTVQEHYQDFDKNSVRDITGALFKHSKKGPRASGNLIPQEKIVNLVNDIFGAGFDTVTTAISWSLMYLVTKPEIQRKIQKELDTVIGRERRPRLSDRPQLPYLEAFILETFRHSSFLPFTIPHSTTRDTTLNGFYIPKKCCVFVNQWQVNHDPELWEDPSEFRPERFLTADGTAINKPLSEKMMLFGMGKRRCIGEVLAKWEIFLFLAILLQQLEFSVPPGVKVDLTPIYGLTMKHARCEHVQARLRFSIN
Method in brief: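 P450-Glo CYP1A2 enzyme–proluciferin substrate mix with compound 10 min at room temperature, then NADPH regeneration 1 h at room temperature. Luciferin detection reagent added, luminescence read after 20 min; furafylline positive control.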

[11] = target: Voltage-gated inwardly rectifying potassium channel KCNH2 (Homo sapiens) (UniProt Q12809); assay: Human Ether-a-go-go-Related Gene (hERG) channel small molecule antagonists: fluorescence cell-based qHTS assay (AID 1671200); further: nearly all actives have a fitted effect of over 50% in size; further: potency means the concentration at half of the fitted maximal effect;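 on activity change, negative = inhibition: hERG-expressing U2OS cells given a thallium stimulus after FluxOR II dye loading; series mostly up to about 77 µM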
Sequence of Voltage-gated inwardly rectifying potassium channel KCNH2 (Homo sapiens) (Q12809 whole entry, looked up): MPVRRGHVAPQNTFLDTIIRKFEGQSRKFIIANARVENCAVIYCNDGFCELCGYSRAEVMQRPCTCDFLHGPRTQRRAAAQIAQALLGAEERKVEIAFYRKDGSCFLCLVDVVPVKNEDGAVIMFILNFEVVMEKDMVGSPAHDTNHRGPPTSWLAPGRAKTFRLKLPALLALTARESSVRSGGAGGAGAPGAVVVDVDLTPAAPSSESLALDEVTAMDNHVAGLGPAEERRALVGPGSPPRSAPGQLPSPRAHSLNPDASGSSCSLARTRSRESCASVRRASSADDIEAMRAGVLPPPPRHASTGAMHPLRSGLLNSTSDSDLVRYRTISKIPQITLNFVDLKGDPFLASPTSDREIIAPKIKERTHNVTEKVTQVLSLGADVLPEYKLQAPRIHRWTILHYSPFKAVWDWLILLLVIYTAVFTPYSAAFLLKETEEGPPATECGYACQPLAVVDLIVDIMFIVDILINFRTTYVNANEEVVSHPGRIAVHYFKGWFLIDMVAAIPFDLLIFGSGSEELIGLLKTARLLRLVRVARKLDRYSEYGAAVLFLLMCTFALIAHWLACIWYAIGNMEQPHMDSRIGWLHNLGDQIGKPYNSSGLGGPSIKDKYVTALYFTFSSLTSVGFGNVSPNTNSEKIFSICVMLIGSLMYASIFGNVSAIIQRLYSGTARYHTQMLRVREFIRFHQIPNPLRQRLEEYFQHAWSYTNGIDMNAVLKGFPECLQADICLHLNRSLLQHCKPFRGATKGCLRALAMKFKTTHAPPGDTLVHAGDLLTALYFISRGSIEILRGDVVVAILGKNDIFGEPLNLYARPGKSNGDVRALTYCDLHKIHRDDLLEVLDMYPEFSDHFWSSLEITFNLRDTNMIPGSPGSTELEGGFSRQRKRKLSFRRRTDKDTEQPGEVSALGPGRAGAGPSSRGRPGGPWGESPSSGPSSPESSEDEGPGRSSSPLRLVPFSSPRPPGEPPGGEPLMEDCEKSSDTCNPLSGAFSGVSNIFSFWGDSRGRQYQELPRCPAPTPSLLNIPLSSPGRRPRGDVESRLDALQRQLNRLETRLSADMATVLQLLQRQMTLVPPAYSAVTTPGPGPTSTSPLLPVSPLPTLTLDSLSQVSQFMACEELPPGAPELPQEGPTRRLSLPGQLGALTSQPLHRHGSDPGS
Method in brief: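 Kinetic two-minute fluorescence traces, sampled at 1 s, were collected following thallium stimulus of U2OS cells (1000 per well) that had been cultured overnight at 37 C and loaded with FluxOR II.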

[12] = target: Cytochrome P450 3A4 (Homo sapiens) (UniProt P08684); assay: Cytochrome P450 Family 3 Subfamily A Member 4 (CYP3A4) small molecule antagonists: luciferase reporter qHTS assay (AID 1671201); further: series mostly up to about 120 µM; nearly all actives have a fitted effect of over 50% in size
Sequence of Cytochrome P450 3A4 (Homo sapiens) (P08684 whole entry, looked up): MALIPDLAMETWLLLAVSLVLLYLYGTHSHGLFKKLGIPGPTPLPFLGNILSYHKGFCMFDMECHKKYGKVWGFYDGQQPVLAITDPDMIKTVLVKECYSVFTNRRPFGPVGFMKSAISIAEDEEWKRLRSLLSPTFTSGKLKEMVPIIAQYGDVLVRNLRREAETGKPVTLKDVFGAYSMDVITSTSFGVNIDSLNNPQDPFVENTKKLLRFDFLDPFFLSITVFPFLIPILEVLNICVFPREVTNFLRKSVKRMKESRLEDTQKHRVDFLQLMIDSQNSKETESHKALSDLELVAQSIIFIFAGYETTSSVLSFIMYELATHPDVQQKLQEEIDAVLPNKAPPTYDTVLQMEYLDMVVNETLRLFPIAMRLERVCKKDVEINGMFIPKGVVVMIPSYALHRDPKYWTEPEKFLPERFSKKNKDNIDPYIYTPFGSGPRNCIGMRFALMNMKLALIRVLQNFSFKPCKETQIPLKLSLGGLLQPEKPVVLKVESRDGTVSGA
Method in brief: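 Proluciferin-to-luciferin conversion by CYP3A4, NADPH-regenerated, 1 h RT; luminescence read as RLU. Ketoconazole as control.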

[13] = target: Cytochrome P450 2D6 (Homo sapiens) (UniProt P10635); assay: Cytochrome P450 Family 2 Subfamily D Member 6 (CYP2D6) small molecule antagonists: luciferase reporter qHTS assay (AID 1671196); further: nearly all actives have a fitted effect of over 50% in size; further: potency means the concentration at half of the fitted maximal effect; on activity change, negative = inhibition: series mostly up to about 120 µM
Sequence of Cytochrome P450 2D6 (Homo sapiens) (P10635 whole entry, looked up): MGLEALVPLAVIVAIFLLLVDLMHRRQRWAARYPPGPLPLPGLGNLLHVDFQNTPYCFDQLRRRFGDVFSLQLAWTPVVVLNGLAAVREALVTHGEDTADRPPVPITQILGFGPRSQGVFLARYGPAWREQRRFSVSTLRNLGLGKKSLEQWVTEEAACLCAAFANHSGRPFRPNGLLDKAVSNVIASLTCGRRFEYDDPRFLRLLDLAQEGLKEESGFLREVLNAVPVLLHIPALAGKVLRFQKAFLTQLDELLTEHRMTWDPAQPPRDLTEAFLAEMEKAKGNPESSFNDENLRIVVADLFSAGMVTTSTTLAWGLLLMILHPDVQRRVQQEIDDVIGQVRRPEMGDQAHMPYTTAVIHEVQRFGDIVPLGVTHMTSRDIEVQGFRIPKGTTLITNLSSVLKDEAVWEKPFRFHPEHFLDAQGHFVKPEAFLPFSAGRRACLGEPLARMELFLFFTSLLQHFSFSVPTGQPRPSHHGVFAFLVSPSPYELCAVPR
Method in brief: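 Cell-free P450-Glo system: CYP2D6 with proluciferin substrate was pre-incubated with compound for 10 min, then reacted with NADPH regeneration for 1 h at room temperature. Luciferin product was detected after 20 min, and data were reported as relative luminescence units.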

[14] = target: Nuclear receptor subfamily 1 group I member 2 (Rattus norvegicus) (UniProt Q9R1A7); assay: Rat pregnane X receptor (rPXR) activation by small molecules, qHTS assay (AID 1346983); conditions: rPXR luciferase reporter cells, One-Glo luminescence, 24 h; max activation: stronger effect = higher value; further: nearly all actives have a fitted effect of over 20% in size
Sequence of Nuclear receptor subfamily 1 group I member 2 (Rattus norvegicus) (Q9R1A7 whole entry, looked up): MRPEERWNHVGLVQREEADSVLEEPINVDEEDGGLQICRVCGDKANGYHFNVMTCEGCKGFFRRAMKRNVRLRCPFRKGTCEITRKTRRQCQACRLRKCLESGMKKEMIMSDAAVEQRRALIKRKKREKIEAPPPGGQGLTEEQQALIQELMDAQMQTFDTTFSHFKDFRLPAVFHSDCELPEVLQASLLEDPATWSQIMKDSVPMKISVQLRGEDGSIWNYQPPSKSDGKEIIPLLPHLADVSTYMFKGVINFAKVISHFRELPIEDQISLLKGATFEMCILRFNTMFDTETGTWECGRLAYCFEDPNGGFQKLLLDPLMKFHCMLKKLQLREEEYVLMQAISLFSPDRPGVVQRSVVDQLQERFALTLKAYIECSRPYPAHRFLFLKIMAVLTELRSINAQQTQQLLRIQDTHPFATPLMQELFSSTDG
Method in brief: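 Cell-based rPXR activation assay: rPXR cells, 2,000 per well, rested 5hr at 37 C, then exposed to compounds in DMSO for 24 hr at 37 C. Luciferase activity read by One-Glo luminescence after 30 min at room temperature.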
On the % scale 0 is the no-effect control and ±100 the full control effect.

Cc1cc(O)c(C(C)C)cc1Cl
inactive: Potency [1] | Potency [2] | outcome [3] | Potency [4] | Potency [5] | Potency [6] | Potency [7] | Potency [11] | Potency [12]
active: Potency [8] 35.6 µM and 24.5 µM | Potency [9] 14.2 µM and 15.5 µM | Potency [10] 20 µM and 15.5 µM

CCC(=O)OC/C=C/c1ccccc1
active: Potency [8] 35.6 µM and 71 µM | Potency [9] 39.9 µM | Potency [10] 63.3 µM
inactive: Potency [1] | Potency [2] | outcome [3] | Potency [4] | Potency [5] | Potency [13] | Potency [11] | Potency [12]

COC(=O)c1cc(S(N)(=O)=O)ccc1OC
inactive: Potency [1] | Potency [2] | outcome [3] | Potency [4] | Potency [5] | Potency [13] | Potency [8] | Potency [9] | Potency [10] | Potency [11]

COCCOC(=O)C1=C(C)NC(C)=C(C(=O)OC/C=C/c2ccccc2)C1c1cccc([N+](=O)[O-])c1 (centres undefined)
active: Potency [2] 26.6 µM | Potency [4] 29.8 µM | Potency [5] 10.6 µM | Potency [6] 1.58 µM | Potency [7] 1.58 µM | Potency [13] 21.9 µM | Potency [8] 1.55 µM | Potency [9] 0.195 µM | Potency [10] 15.5 µM
inactive: Potency [1] | outcome [3] | Potency [11]

CCCCCCCCCCCC(=O)[O][Sn]([CH2]CCC)([CH2]CCC)[O]C(=O)CCCCCCCCCCC
inactive: Potency [1] | Potency [2] | outcome [3] | Potency [4] | Potency [5] | max activation [14] -0.202% | Potency [6] | Potency [7] | Potency [13] | Potency [8] | Potency [9] | Potency [10] | Potency [11] | Potency [12]

CCCOC(=O)c1ccc(N)cc1
inactive: Potency [1] | Potency [2] | outcome [3] | Potency [4] | Potency [5] | Potency [6] | Potency [7] | Potency [11]
active: Potency [8] 24.5 µM | Potency [10] 6.45 µM

CCC(C(=O)OCCOCCN(CC)CC)c1ccccc1 (centres undefined)
inactive: Potency [1] | Potency [2] | outcome [3] | Potency [4] | Potency [5] | max activation [14] -2.49% | Potency [6] | Potency [7] | Potency [8] | Potency [9] | Potency [10] | Potency [11]
active: Potency [13] 13.8 µM

CCn1cc(C(=O)O)c(=O)c2cc(F)c(N3CCNCC3)nc21
inactive: Potency [1] | Potency [2] | outcome [3] | Potency [4] | Potency [5] | Potency [6] | Potency [7] | Potency [13] | Potency [8] | Potency [9] | Potency [10] | Potency [11]

O=[N+]([O-])c1cccc(S(=O)(=O)NCCNS(=O)(=O)c2cccc([N+](=O)[O-])c2)c1
active: Potency [5] 13.3 µM | Potency [6] 7.94 µM | Potency [7] 14.1 µM | Potency [8] 3.09 µM | Potency [9] 8.71 µM
inactive: Potency [1] | Potency [2] | outcome [3] | Potency [4] | Potency [10]

CCCCCCCCCCCC[N+](C)(C)CCCS(=O)(=O)[O-]
inactive: Potency [1] | Potency [2] | outcome [3] | Potency [4] | Potency [5] | Potency [13] | Potency [8] | Potency [9] | Potency [10] | Potency [11]

N#C/C(=C1\SCC(c2ccccc2Cl)S1)n1ccnc1 (centres undefined)
inactive: Potency [1] | Potency [2] | outcome [3] | Potency [4] | Potency [6] | Potency [11]
active: Potency [5] 26.6 µM | Potency [7] 14.1 µM | Potency [13] 2.19 µM | Potency [8] 0.0776 µM | Potency [9] 2.45 µM | Potency [10] 0.871 µM

CC(CCO)CCc1ccccc1 (centres undefined)
active: Potency [8] 7.96 µM | Potency [9] 35.6 µM | Potency [10] 22.4 µM
inactive: Potency [1] | Potency [2] | outcome [3] | Potency [4] | Potency [5] | Potency [13] | Potency [11] | Potency [12]

NCC1CCCC(CN)C1 (centres undefined)
inactive: Potency [1] | Potency [2] | outcome [3] | Potency [4] | Potency [5] | Potency [8] | Potency [9] | Potency [10] | Potency [11] | Potency [12]
active: Potency [13] 14.2 µM

CC1CC(O)CC(C)(C)C1 (centres undefined)
inactive: Potency [1] | Potency [2] | outcome [3] | Potency [4] | Potency [5] | Potency [6] | Potency [7] | Potency [13] | Potency [8] | Potency [9] | Potency [11] | Potency [12]

CCNC(=O)N1CCN(CCCC(c2ccc(F)cc2)c2ccc(F)cc2)CC1
active: Potency [2] 26.6 µM | Potency [4] 29.8 µM | Potency [5] 26.6 µM | Potency [11] 0.107 µM
inactive: Potency [1] | outcome [3] | Potency [6] | Potency [7] | Potency [10]

O=C(N/N=C/c1ccc([N+](=O)[O-])o1)c1ccc(O)cc1
active: Potency [2] 23.7 µM | Potency [4] 29.8 µM
inactive: Potency [1] | outcome [3] | Potency [5] | Potency [6] | Potency [7] | Potency [12]

CN1CCN(c2c(F)cc3c(=O)c(C(=O)O)cn4c3c2OCN4C)CC1
inactive: caspase activation [1] 0.165% [at 19 µM] | activity change, negative = cytotoxicity [2] 3.06% [at 19 µM] | caspase-3/7 activation [3] 0.0403% [at 19 µM] | activity change, negative = cytotoxicity [4] 8.88% [at 19 µM] | activation [5] -8.38% [at 19 µM] | max activation [14] -1.24% | Potency [6] | Potency [7] | activity change, negative = inhibition [13] -1.32% [at 23.6 µM] | activity change, negative = inhibition [8] -8.19% [at 23.6 µM] | activity change, negative = inhibition [9] 9.24% [at 23.6 µM] | Potency [10] | activity change, negative = inhibition [11] -1.8% [at 15.8 µM] | activity change, negative = inhibition [12] 3.15% [at 23.6 µM]

O=C(Nc1ccc([N+](=O)[O-])cc1)Nc1ccc([N+](=O)[O-])cc1
inactive: Potency [1] | Potency [2] | outcome [3] | Potency [4] | Potency [5] | max activation [14] -0.532% | Potency [6] | Potency [7] | Potency [8] | Potency [9] | Potency [10] | Potency [11] | Potency [12]
